Hits are enriched below; roughly 21% of the tested compounds scored in any of these assays.
IL-1B inflam inh: blocks inflammasome-driven IL-1 beta release; THP-1 LPS/ATP IL-1B secretion, AlphaLISA, 16 h; stronger effect = lower value; activity change, % at 57.5 µM; 4.7% of 360,000 active; in the data active = activity change below about -50%; inconclusive = mostly about -30% to -49%
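Secreted IL-1B measured by AlphaLISA bead assay after 16 h compound exposure of THP-1 cells; compounds (final up to 57.5 uM) added 1 h before LPS (250 ng/mL) and ATP (1.25 mM) stimulation; lower signal means less secretion.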
TDP1 cell noCPT: qHTS for Inhibitors of human tyrosyl-DNA phosphodiesterase 1 (TDP1): qHTS in cells in absence of CPT | Potency, µM (highest dose often 46.2 µM), actives largely listed as inhibitors | DT40 Tdp1-/- hTDP1 cells, no CPT, ATP luminescence, 48 h | 15% of 420,000 active | AID 686978, 2013; note: nearly all actives have a fitted effect of over 55% in size
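Growth of hTDP1-complemented DT40 Tdp1-knockout cells is measured by ATP luminescence after at least 48 hr compound exposure at 37 °C, with DMSO substituting for the 20 nM CPT used in the parallel screen.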
ELG1 repair inh: ELG1-dependent DNA repair inhibition; HEK293T ELG1-luciferase reporter, luminescence, 16 h; DNA damage induced by 5-fluorouridine; Potency, µM (titrated, usually from 46.1 µM), actives largely listed as inhibitors; 2.3% of 330,000 active; note: nearly all actives have a fitted effect of over 55% in size
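In this reporter screen, reduction of luminescence relative to DMSO vehicle indicated activity. Compounds and 5-fluorouridine were added together to 2,000 cells per well, incubated for 16 hr at 37 °C, then developed with ONE-Glo.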
TDP1 cell CPT: growth inhibition of DT40 Tdp1-/-;hTDP1 cells with camptothecin (screen for TDP1 inhibitors); chicken DT40 Tdp1-/-;hTDP1 cells + 20 nM CPT, ATP luminescence, 48 h; Potency, µM (highest dose often 46.2 µM), usual class: inhibitors; 12% of 420,000 active; note: nearly all actives have a fitted effect of over 55% in size
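Cell growth measured by CellTiter-Glo luminescence after a minimum 48 h, 37 C compound exposure with 20 nM CPT in Tdp1-knockout DT40 cells stably expressing hTDP1, seeded 400/well; qHTS titration format.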
RORg inh: ROR gamma (mouse) transcription inhibition; P51450; Drosophila S2 Gal4-RORgamma UAS-luciferase reporter, 20 h; Potency, µM (top dose mostly 53.6 µM), actives largely listed as inhibitors; 5.4% of 310,000 active; AID 2551; note: nearly all actives have a fitted effect of over 60% in size
Target sequence (P51450 whole entry, looked up, the tested form may be a part): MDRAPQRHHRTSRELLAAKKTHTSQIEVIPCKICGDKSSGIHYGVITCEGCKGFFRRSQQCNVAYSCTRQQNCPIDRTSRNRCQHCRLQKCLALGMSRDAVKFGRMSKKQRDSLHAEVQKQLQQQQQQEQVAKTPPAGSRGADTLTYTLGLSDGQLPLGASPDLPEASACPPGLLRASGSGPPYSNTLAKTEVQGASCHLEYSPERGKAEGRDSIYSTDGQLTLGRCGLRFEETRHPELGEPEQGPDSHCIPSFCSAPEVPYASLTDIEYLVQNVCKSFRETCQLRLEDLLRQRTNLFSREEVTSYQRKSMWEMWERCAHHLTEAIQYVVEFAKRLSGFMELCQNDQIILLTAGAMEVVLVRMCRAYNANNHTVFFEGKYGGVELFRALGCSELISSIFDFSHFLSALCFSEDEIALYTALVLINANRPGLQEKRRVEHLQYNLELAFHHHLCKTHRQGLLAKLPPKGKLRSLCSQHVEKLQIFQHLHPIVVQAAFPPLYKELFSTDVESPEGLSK
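Using a luciferase readout, inhibitors were identified by reduced reporter activity in Drosophila cells coexpressing a copper-inducible Gal4–ROR gamma fusion and UAS-driven Photinus luciferase, incubated 20 hr after 700 uM copper sulfate.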
Gal4-VP16 FLuc: inhibits Gal4-VP16 luciferase reporter, ROR gamma counter-screen | Drosophila S2 Gal4-VP16 UAS-luciferase, luminescence, 20 h | Potency, µM (doses to about 53.6 µM), most hits filed as inhibitors | 3.5% of 310,000 active | AID 2546;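 note: Gal4-VP16 expression switched on by copper sulfate through the metallothionein promoter; nearly all actives have a fitted effect of over 50% in size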
Numbers stand for hits; [ ] = another dose, or the depositor's remark. Unless noted, calls come from the whole dose curve; as a rule, active = well fitted curve in the direction sought with a large enough effect; inconclusive = small, poorly fitted or top-dose-only effect, or another doubt; inactive = no such curve, though single readings can be large; an effect the other way counts as inactive or inconclusive.

Screening CCOCCCNC(=O)c1cc(-c2ccc(Br)s2)nc2ccccc12 returned IL-1B inflam inh inactive, TDP1 cell noCPT inconclusive, ELG1 repair inh inactive, TDP1 cell CPT inactive, RORg inh inactive and Gal4-VP16 FLuc inactive.
CC(=O)c1ccc(NC(=O)/C=C/c2ccc(C)o2)cc1 was read as TDP1 cell noCPT inconclusive and TDP1 cell CPT 15µM.
`CCN1CCN(CC(=O)N2N=C(c3ccc(OC)cc3)CC2c2ccc(OC)cc2)C(=O)C1=O` (stereo not drawn) gave IL-1B inflam inh inactive, TDP1 cell noCPT inactive, ELG1 repair inh inactive, TDP1 cell CPT inactive, RORg inh inactive and Gal4-VP16 FLuc inactive.
`Nc1cc(=O)[nH]c(SCCSc2cc(Cl)ccc2Cl)n1` gave IL-1B inflam inh inactive, TDP1 cell noCPT inactive, ELG1 repair inh inconclusive, TDP1 cell CPT inconclusive, RORg inh inactive and Gal4-VP16 FLuc inactive.
For O=C(Nc1cc(Cl)cc2c1-c1ccc(Cl)cc1C2O)C(Cl)Cl (stereo not drawn) the results were IL-1B inflam inh -61, TDP1 cell noCPT inconclusive and TDP1 cell CPT 23µM.
`CCN(CC)c1ccc(S(=O)(=O)N2CCOCC2)cc1NC(=O)CN1C(=O)NC2(CCC(C)CC2)C1=O` (stereo not drawn) gave IL-1B inflam inh inactive, TDP1 cell noCPT inactive, ELG1 repair inh inconclusive and TDP1 cell CPT inactive.
CC(C)[C@@H](CC(=O)N[C@@H]1CCNC[C@H]1C(=O)N[C@H](CC(=O)N[C@@H](CCC(=O)O)CC(=O)O)Cc1ccccc1)NC(=O)C[C@H](Cc1ccccc1)NC(=O)[C@@H]1CNCC[C@H]1N was read as RORg inh inactive and Gal4-VP16 FLuc inactive.
For COC(=O)c1c(OCc2ccccn2)cc(=O)n2c1CCN(C(=O)c1n[nH]c3c1CCCC3)CC2 the results were TDP1 cell noCPT inactive and TDP1 cell CPT inactive.
Cc1ccc(Cc2c(-c3ccc(Br)cc3)nc3ccc(Br)cn23)cc1 was read as IL-1B inflam inh inactive, TDP1 cell noCPT inconclusive and TDP1 cell CPT 18.4µM.
For CCOC(=O)C1(CCc2ccccc2)CCN(Cc2cccc3nccnc23)CC1 the results were IL-1B inflam inh inconclusive, TDP1 cell noCPT 16.4µM, ELG1 repair inh inconclusive, TDP1 cell CPT 20.6µM, RORg inh inactive and Gal4-VP16 FLuc inactive.
`Cc1ccc([C@H]2C[C@H](O)[C@@H](n3cc(COC(=O)c4ccccc4)nn3)CN2Cc2cccs2)cc1` gave IL-1B inflam inh inconclusive, TDP1 cell noCPT 23µM and TDP1 cell CPT 21µM.
`C=C1CC[C@H](O)C/C1=C/C=C1\CCC[C@]2(C)[C@@H]([C@H](C)CC[C@@H](O)C(C)(C)O)CC[C@@H]12` gave RORg inh inactive and Gal4-VP16 FLuc inconclusive.
For COc1ccc(-c2noc(CCC(=O)NCCCN3CCC(Cc4ccccc4)CC3)n2)cc1 the results were IL-1B inflam inh -64, TDP1 cell noCPT 15µM, ELG1 repair inh inconclusive, TDP1 cell CPT 15µM, RORg inh inactive and Gal4-VP16 FLuc inconclusive.
`Nc1c(C(=O)Nc2cccc(F)c2)c2ccccn2c1C(=O)c1ccccc1` gave TDP1 cell noCPT inactive and TDP1 cell CPT inactive.
COc1cc(NC(=O)CCN2CCN(Cc3ccccc3)CC2)cc(OC)c1 was read as IL-1B inflam inh inactive, TDP1 cell noCPT inconclusive, TDP1 cell CPT inactive, RORg inh inactive and Gal4-VP16 FLuc inactive.
CCN1CCN(c2nnc(-c3ccccc3)c3ccccc23)CC1 was read as IL-1B inflam inh inactive, TDP1 cell noCPT inactive, ELG1 repair inh inactive, TDP1 cell CPT inactive, RORg inh inactive and Gal4-VP16 FLuc inactive.
C(=Cc1c[nH]c2ccccc12)c1nccc2ccccc12 was read as IL-1B inflam inh -82, TDP1 cell noCPT inconclusive and TDP1 cell CPT inconclusive.
